Cruzain Triton: cruzain (T. cruzi) inhibition with detergent | purified cruzain, Z-FR-AMC fluorescence, 0.01% Triton | Potency, µM, for inactives: max response, negative = inhibition, hits mostly inhibitors | 200,000 tested, 0.43% active | AID 1478;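 further: plate controls were neutral wells for no effect and buffer without enzyme for full effect; nearly all actives have a fitted effect of over 40% in size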
Target sequence (P25779 123-467 limits assumed): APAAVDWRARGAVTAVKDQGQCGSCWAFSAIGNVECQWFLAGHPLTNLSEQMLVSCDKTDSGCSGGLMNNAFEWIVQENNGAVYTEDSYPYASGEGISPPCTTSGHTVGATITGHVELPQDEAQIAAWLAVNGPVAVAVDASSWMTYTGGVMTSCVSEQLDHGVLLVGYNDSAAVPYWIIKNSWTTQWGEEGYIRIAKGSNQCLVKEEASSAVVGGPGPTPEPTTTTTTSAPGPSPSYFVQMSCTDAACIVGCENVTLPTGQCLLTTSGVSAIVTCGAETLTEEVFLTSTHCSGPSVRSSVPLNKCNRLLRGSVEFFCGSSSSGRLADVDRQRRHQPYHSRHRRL
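Steps: dispense cruzain (1.5 nM final) in acetate buffer pH 5.5 with DTT and 0.01% Triton X-100; pin-transfer compounds; incubate 15 min RT; add Z-FR-AMC (2 uM final); read fluorescence every 30 s, using the 60 s intensity change.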
Cruzain noTriton: cruzain (T. cruzi) inhibition without detergent | P25779 | purified cruzain, Z-FR-AMC fluorescence, no detergent | Potency, µM, inactives show max response, negative = inhibition, actives largely listed as inhibitors | 200,000 tested, 2.3% active;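 further: plate controls were enzyme without inhibitor for no effect and buffer without enzyme for full effect; nearly all actives have a fitted effect of over 40% in size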
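Detergent-free condition (0.00005% Triton X-100) in acetate buffer pH 5.5 with DTT. 1.5 nM enzyme and compound were pre-mixed 15 min, then 2 uM Z-FR-AMC substrate added; reaction progress from fluorescence change between first and third reads (60 s).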
* hit, by the source's call; ? = inconclusive; ! = not confirmed by another sample. In the library only some 2.5% were active in any assay of this set; here they are far more common. The call rests on the fitted dose curve; in most records, active means well fitted curve in the direction sought with a large enough effect; inconclusive means small, poorly fitted or top-dose-only effect, or another doubt; inactive means no such curve, though single readings can be large; an effect the other way counts as inactive or inconclusive. Potency means the concentration at half of the fitted maximal effect.

SMILES	Cruzain Triton	Cruzain noTriton
COc1ccccc1CNc1ccnc(-c2ccoc2)n1	-2%	-2%
Cc1c(C)n(Cc2ccc(F)cc2)c2ccc(C(=O)Nc3ccc(Cl)cc3)cc12	3%	25µM*
CCN(CC)C(=O)c1sc2nc(-c3cccs3)cc(-c3ccc(Cl)cc3)c2c1N	-2%	32µM*
COc1c(Cl)cc(C(=O)N(Cc2ccc(C)o2)C2CCS(=O)(=O)C2)cc1Cl (stereo unspecified)	-6%	-20%
C/C=C(\C)C(=O)C[Si](C)(C)c1ccccc1	9%	0%
O=C(Nc1ccc(Br)cc1)c1ccc(F)c(S(=O)(=O)N2CCCc3ccccc32)c1	0%	?
CCOc1ccc(NC(=O)/C(C#N)=C\c2ccc(-c3ccc(Cl)cc3)o2)cc1	-2%	-4%
N#Cc1sc2nc(-c3cccs3)cc(-c3ccc(Cl)cc3)c2c1N	1%	13µM*
C[Si](C)(C/C=C/CC[C@H](O)C1=CCCCC1=O)c1ccccc1	-1%	1%
COc1ccc2c(c1)c1c(c(=O)n(-c3cccc(Cl)c3)c(=O)n1CC(=O)N1CCCC1)n2C	-2%	2%
COc1cc(Nc2nc(SCC(=O)c3ccc(Cl)c(Cl)c3)nc3ccccc23)cc(OC)c1	1%	6.3µM*
CCOC(=O)c1ccc(N=C2C(=S)N(c3ccc(C(=O)OCC)cc3)C(=N)N2/N=C/c2ccccc2)cc1	-12%	13µM*
O=c1/c(=C\c2ccc(O)cc2)sc2n1C(c1ccccc1)C(c1ccccc1)=NN=2 (stereo unspecified)	-3%	25µM*
COCc1nnc(NC(=O)CCC2CCCCC2)s1	2%	-5%
CC(C)c1ccc(NC(=O)CSc2nc(=O)n(Cc3ccccn3)c3c2CCC3)cc1	0%	7%
COc1ccccc1-c1nc(C#N)c(N2CCN(Cc3ccccc3)CC2)o1	-19%	-2%
CCN(CC)c1ccc(NC(=O)c2cccn2-c2nnc(N3CCCCC3)s2)c(C)c1	2%	-12%
COC(=O)c1cc(NC(=O)CC2SC(=Nc3ccccc3)N(CCc3c[nH]c4ccccc34)C2=O)cc(C(=O)OC)c1 (stereo unspecified)	15%	5µM*
CCN1C(=O)c2c(C)nc3ccccc3c2C1=O	0%	7%
O=S(=O)(c1ccc2nc(-c3ccco3)c(-c3ccco3)nc2c1)N1CCOCC1	22µM*	1%
Cc1cccc(C2=NN(c3ccc(Br)cc3)[C@@H](C(=O)N3CCOC3=O)[C@@H]2C)c1	0%	28µM*
COc1ccc2c(CNCCc3ccccc3OC)c(C(=O)O)n(Cc3ccc(F)cc3Cl)c2c1	-7%	?
O=S(=O)(NCCc1csc2nc(-c3ccc(Cl)cc3)nn12)c1cccs1	-7%	-3%
CCOC(=O)c1scc(-c2ccccc2)c1S(=O)(=O)N1CCN(c2ccccc2OC)CC1	-4%	9%
CCOC(=O)c1ccc(N2C(=O)c3n[nH]c(-c4ccco4)c3C2c2ccc(OCC)cc2)cc1 (stereo unspecified)	-29%	14%
SMILES	Cruzain Triton	Cruzain noTriton
Cc1ccc(S(=O)(=O)N2CCOCC2)cc1NC(=O)COC(=O)CNC(=O)c1ccc(C(C)(C)C)cc1	-2%	?
C1CCOC1	3%	5%
CC(C)(C)C(=O)c1sc2nc(-c3cccs3)cc(C(F)(F)F)c2c1N	1%	-2%
Cc1c(NC(=O)c2ccccc2)cc(C(C)C)c(O)c1S(=O)(=O)c1ccc(Cl)cc1	-2%	?
O=C(Nc1ccccc1N1CCCC1)c1cccc(-c2cc3ccccc3oc2=O)c1	-4%	25µM*
CCCCOc1ccc(C(=O)NCc2nnnn2-c2ccc(C)c(C)c2)cc1	-3%	8%
Nc1nc(SCC(=O)Nc2ccc3c(c2)CCC3)n[nH]1	-2%	-17%
COc1ccc(CCNC(=O)C(C)n2nc(C)c3sc4ccccc4c3c2=O)cc1OC (stereo unspecified)	-5%	32µM*
Cc1[nH]c2ccccc2c1C(=O)CSc1ccccc1	-5%	2%
Cc1[nH]c2ccccc2c1/C=N/Nc1ccc(F)cc1F	-1%	?
Cc1ccc(NC(=O)Cn2nnc(C(=O)NCCc3ccccc3)c2N)cc1Cl	-4%	?
CC(=O)c1cc(-c2ccc(F)cc2)n(CC(=O)NC2CCCCCC2)c1C	1%	-1%
CCc1ccc(OCC(=O)Nc2cc3oc4ccccc4c3cc2OC)cc1	0%	1%
CC(NC(=O)CSc1nc2c(c(C(F)(F)F)n1)CCc1ccccc1-2)c1ccccc1 (stereo unspecified)	-8%	-7%
CCc1ccc(C(=O)COC(=O)c2cccc(N3C(=O)c4c(C)nc5ccccc5c4C3=O)c2)cc1	4%	6.3µM*
CN(c1nnc(NC(=O)Nc2ccccc2C(F)(F)F)s1)C1CCCCC1	-5%	-5%
NC(=[SH+])N=N/C=C1/C=CC=CN1.O=S(=O)(O)O.[Fe]	-2%	3%
Cc1ccc(NC(=O)c2c(C)cc(C)nc2SCC(=O)Nc2ccc(Br)cc2)cc1	-5%	-20%
Cc1cc(C)nc(N/N=C/c2ccccc2OCc2ccc([N+](=O)[O-])cc2)n1	-4%	-16%
CCc1cc[n+](/C(C(=S)Nc2cccc(C)c2)=C(/[O-])c2ccc(C)c([N+](=O)[O-])c2)cc1	-9%	-21%
O=C1OCCN1C(=O)[C@H]1[C@H](c2ccc([N+](=O)[O-])cc2)C(c2ccccc2)=NN1c1ccccc1	4%	?
O=C(Nc1cccc(Cl)c1)Nc1ccc(Cl)cn1	5%	25µM*
O=C(Nc1ccc(N2CCCC2)cc1)c1ccc2ccccc2c1	-23%	16µM*
COc1ccc(CNC(=O)Cc2c(C)c3c(O)cc(C)cc3oc2=O)cc1	0%	-4%
CCOC(=O)C1=C(CSc2nc(-c3ccccc3)ccc2C#N)OC(N)=C(C#N)C1c1ccccc1 (stereo unspecified)	-2%	25µM*
SMILES	Cruzain Triton	Cruzain noTriton
COc1ccc(OC)c(NC(=O)c2ccc3c(c2)c(C)c(C)n3Cc2ccc(F)cc2)c1	1%	5µM*
Cc1nn(-c2ccccc2)c(N2CCCC2)c1/C=C1\N=C(c2ccccc2)OC1=O	1.6µM*	0.79µM*
Cc1ccc(Cn2c(=O)n(-c3cc(C)cc(C)c3)c(=O)c3oc4ccccc4c32)cc1	-4%	-16%
Cc1cccc(N2CCN(C(=O)C3CCN(S(=O)(=O)c4cn(C)cn4)CC3)CC2)c1C	1%	?
CCN(CC)C(=S)SSC(=S)N(CC)CC	16µM*!	7.9µM*!
C=CCCC(=O)Nc1nc(C)c(-c2csc(Nc3ccc(Cl)cc3Cl)n2)s1	-1%	?
Cc1cccc(Cn2c(SCc3ccc(C(=O)NC4CCCCC4)cc3)nc3ccncc32)c1	1%	-12%
Oc1ccccc1/C=N/Nc1ccnc(SCc2ccccc2)n1	-6%	20µM*
O=C(CN1CCN(c2ccccc2)CC1)Nc1ccc2c(c1)CCC2	-1%	1%
Cc1cc(C)n(-c2nc(C)c(C)c(=O)n2CC(=O)Nc2ccc(Cl)c(Cl)c2)n1	-3%	-5%
